Assay [1] concerns DLD1. Nature of the assay: cell viability (CellTiter-Glo) relative to plate median (fraction of plate median); higher = more viable cells. The settings on record: 5 µM; treatment time 24 h; reporter: 7TFP. The gist of the method:
(§1)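 Luminescence, normalised well by well to the plate median, is tabulated as a mean of independent replicates. There were two replicates, run on colorectal cancer lines stably transduced with lentiviral TCF/Wnt firefly luciferase reporters and dosed with library compounds at a final 5 µM for 24 h. Readouts were firefly luciferase or CellTiterGlo on parallel plates.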

In another assay the test system is HCT116. Described as above. To be noted: 5 µM; treatment time 24 h; reporter: TCF4/Wnt. In short, it runs like this: as §1
The test system of assay [2] is SW480. The assay is described as above. The settings on record: 5 µM; treatment time 24 h; reporter: 7TFP. The gist of the method:
as §1

Assay [3] deals with DLD1. Nature of the assay: TCF/Wnt firefly luciferase reporter signal relative to plate median (fraction of plate median); higher = higher Wnt reporter signal. To be noted: 5 µM; treatment time 24 h; reporter: 7TFP. The gist of the method: as §1
For assay [4], the system named is SW480. The description is as above. The settings on record: 5 µM; treatment time 24 h; reporter: 7TFP. The gist of the method: as §1

± gives the standard deviation of the averaged measurements.

Consider `CCOC(=O)[C@H](CCc1ccccc1)N[C@@H](C)C(=O)N1CCC[C@H]1C(=O)O`, for which the cell viability with DLD1 [1] was determined as 0.971 ± 0.018; with HCT116 it was 1.11 ± 0.085; in the assay on SW480 [2], 1 ± 0.029. Further, the “TCF/Wnt firefly luciferase reporter signal” value is 1.04 ± 0.035 in the assay on DLD1 [3] and 0.994 ± 0.023 in the assay on SW480 [4].
For `COC(=O)CC[C@@H](C)[C@H]1CC[C@H]2[C@@H]3CC[C@@H]4C[C@H](O)CC[C@]4(C)[C@H]3C[C@H](O)[C@]12C`, in that order: 0.964 ± 0.065, 1.02 ± 0.097, 0.944 ± 0.018, 0.955 ± 0.079 and 0.875 ± 0.061.
On the same counts, the results for `COc1ccc(C[C@H](N)C(=O)N[C@H]2[C@@H](O)[C@H](n3cnc4c(N(C)C)ncnc43)O[C@@H]2CO)cc1` are 0.892 ± 0.1, 0.908 ± 0.04, 0.9485 ± 0.00071, 0.999 ± 0.03 and 1.05 ± 0.042.
On the same counts, the results for `COc1ccc2[nH]cc(CCNC(C)=O)c2c1` are 0.961 ± 0.0071, 1.11 ± 0.05, 0.974 ± 0.052, 0.967 ± 0.046 and 0.983 ± 0.095.
For `CCCCC(=O)O[C@H]1CC[C@H]2[C@@H]3CCc4cc(O)ccc4[C@H]3CC[C@]12C`, the cell viability with DLD1 [1] came out at 1.07 ± 0.042; in the assay on HCT116, 1.01 ± 0.052; in the assay with SW480 [2] it was 1 ± 0.036. Also, the entries for the “TCF/Wnt firefly luciferase reporter signal” value in the assay on DLD1 [3] and in the assay with SW480 [4] were 0.956 ± 0.25 and 1.04 ± 0.11, respectively.
As for `CN(C)CCC(c1ccccc1)c1ccccn1` (stereo not given), the figures for the cell viability in the assay on DLD1 [1], in the assay on HCT116 and in the assay with SW480 [2] were 0.973 ± 0.039, 1 ± 0.18 and 0.963 ± 0.032, respectively. The “TCF/Wnt firefly luciferase reporter signal” value with DLD1 [3] worked out at 1.16 ± 0.035; in the assay with SW480 [4], 1.055 ± 0.0071.
On the same counts, the results for `CCC(C)C(NC)C(=O)O` (stereo not given) are 0.959 ± 0.073, 0.923 ± 0.058, 0.946 ± 0.05, 1.01 ± 0.22 and 0.947 ± 0.09.
With `COC(=O)N/N=C/c1c[n+]([O-])c2ccccc2[n+]1[O-]`, the figures for the cell viability in the assay on DLD1 [1], in the assay on HCT116 and in the assay with SW480 [2] were 0.917 ± 0.13, 0.998 ± 0.2 and 0.974 ± 0.021, respectively. The “TCF/Wnt firefly luciferase reporter signal” value turned out to be 0.919 ± 0.064 in the assay with DLD1 [3] and 0.9245 ± 0.0092 with SW480 [4].
On the same counts, the results for `N[C@@H](CSCSC[C@H](N)C(=O)O)C(=O)O` are 0.966 ± 0.013, 0.915 ± 0.022, 0.9935 ± 0.0092, 1.05 ± 0.014 and 0.934 ± 0.048.
On the same counts, the results for `COc1ccccc1OCC(O)COC(N)=O` (stereo not given) are 1.02 ± 0.076, 1.01 ± 0.089, 0.995 ± 0.035, 0.982 ± 0.054 and 0.967 ± 0.047.
On the same counts, the results for `O=c1cc(-c2cc(O)c(O)c(O)c2)oc2cc(O)cc(O)c12` are 1.02 ± 0.014, 1.06 ± 0.057, 0.943 ± 0.031, 1 ± 0.057 and 0.952 ± 0.059.
As to `C=C1C2CC[C@@]3(C)[C@H](c4ccoc4)OC(=O)C[C@]13O[C@H]1CC(O)C(C)(C)C(CC(=O)OC)[C@@]21C` (stereo partly drawn) [3alpha-HYDROXY-3-DEOXYANGOLENSIC ACID METHYL ESTER], the cell viability amounted to 1.01 ± 0.049 with DLD1 [1], 0.943 ± 0.081 in the assay with HCT116 and 1.02 ± 0.059 with SW480 [2]. Moreover, the “TCF/Wnt firefly luciferase reporter signal” value in the assay on DLD1 [3] is 1.05 ± 0.05; in the assay with SW480 [4], 0.968 ± 0.06.
With `C[C@@H]1O[C@@H]1P(=O)(O)O`, the cell viability was determined as 1.04 in the assay with DLD1 [1], 0.995 ± 0.15 in the assay with HCT116 and 1.06 ± 0.028 with SW480 [2]. Also, the “TCF/Wnt firefly luciferase reporter signal” value in the assay on DLD1 [3] came to 1.03 ± 0.028; in the assay with SW480 [4], 0.997 ± 0.22.
On to `CC(N/C(=N\C#N)Nc1ccncc1)C(C)(C)C` (stereo not given), for which the cell viability with DLD1 [1] was 0.99 ± 0.043; with HCT116 it was 0.904 ± 0.0014; with SW480 [2], 0.989 ± 0.1. The “TCF/Wnt firefly luciferase reporter signal” value in the assay on DLD1 [3] was 0.799 ± 0.04; in the assay on SW480 [4] it was 0.941 ± 0.073.
For the compound `CC(C(=O)O)c1ccc2c(c1)[nH]c1ccc(Cl)cc12` (stereo not given), the cell viability with DLD1 [1] stood at 1.02 ± 0.063; in the assay on HCT116, 1.03 ± 0.061; in the assay with SW480 [2] it was 0.968 ± 0.0071. For the same compound, the “TCF/Wnt firefly luciferase reporter signal” value with DLD1 [3] is 1.04 ± 0.042; in the assay with SW480 [4], 1.09 ± 0.021.
For the compound `CCOC(=O)C1=C(C)NC(C)=C(C(=O)OC)C1c1cccc([N+](=O)[O-])c1` (stereo not given), the cell viability with DLD1 [1] came out at 0.964 ± 0.03; with HCT116, 1.02 ± 0.15; with SW480 [2], 0.95 ± 0.057. Further, the “TCF/Wnt firefly luciferase reporter signal” value in the assay on DLD1 [3] came out at 1.06 ± 0.035; in the assay with SW480 [4], 1.01 ± 0.039.
For the compound `CCCCC(=O)O[C@]1(C(=O)CO)[C@@H](C)C[C@H]2[C@@H]3CCC4=CC(=O)C=C[C@]4(C)[C@@]3(F)[C@@H](O)C[C@@]21C`, the cell viability in the assay on DLD1 [1] was 1.04 ± 0.021; in the assay with HCT116, 1.15 ± 0.028; in the assay on SW480 [2], 0.987 ± 0.047. Further, the “TCF/Wnt firefly luciferase reporter signal” value amounted to 0.868 ± 0.011 in the assay on DLD1 [3] and 0.942 ± 0.22 in the assay with SW480 [4].
On the same counts, the results for `COC(=O)[C@H](c1ccccc1Cl)N1CCc2sccc2C1` are 1.045 ± 0.0071, 0.921 ± 0.02, 1.07 ± 0.028, 0.853 ± 0.041 and 0.906 ± 0.016.
On to `O=C(Nc1ccc(C(=O)O)c(O)c1)c1ccccc1`, for which the cell viability in the assay on DLD1 [1] came to 1.065 ± 0.0071; in the assay on HCT116, 0.924 ± 0.011; in the assay on SW480 [2], 1.01 ± 0.032. For the same compound, the results for the “TCF/Wnt firefly luciferase reporter signal” value in the assay with DLD1 [3] and with SW480 [4] were 0.83 ± 0.016 and 1.07 ± 0.05, respectively.
Consider `CC1CCC(C(C)C)C(O)C1` (stereo not given), for which the cell viability stood at 1.05 ± 0.1 with DLD1 [1], 1.04 with HCT116 and 1.02 ± 0.066 in the assay on SW480 [2]. Also, the “TCF/Wnt firefly luciferase reporter signal” value with DLD1 [3] was 1.09 ± 0.035; in the assay with SW480 [4], 1.01 ± 0.09.
As to `CCOc1cccc(C(=O)c2ccc(O)c(O)c2O)c1`, the cell viability was determined as 1.03 in the assay with DLD1 [1], 1.085 ± 0.0071 in the assay on HCT116 and 1.07 ± 0.021 with SW480 [2]. Further, the “TCF/Wnt firefly luciferase reporter signal” value amounted to 1.04 ± 0.088 in the assay on DLD1 [3] and 0.932 ± 0.019 in the assay on SW480 [4].
For `CNc1ccccc1C(=O)N1CCc2c([nH]c3ccccc23)C1=O`, in that order: 1.03 ± 0.043, 0.996 ± 0.1, 0.994 ± 0.0085, 1.14 and 1.09 ± 0.14.
For `C=C[C@@]1(C)CC(=O)[C@]2(O)[C@@]3(C)[C@@H](O)CCC(C)(C)[C@@H]3[C@H](O)[C@H](OC(C)=O)[C@@]2(C)O1`, in that order: 1.09 ± 0.099, 0.942 ± 0.069, 1.12 ± 0.021, 1.23 ± 0.05 and 1.14 ± 0.099.
On the same counts, the results for `Nc1nc(=O)c2c([nH]1)NCC(CNc1ccc(C(=O)N[C@@H](CCC(=O)O)C(=O)O)cc1)N2C=O` (stereo not given in full) are 1 ± 0.085, 1.03, 1.01 ± 0.019, 1.02 ± 0.12 and 1.01 ± 0.028.
For the compound `CC(=O)OC(C)(C)[C@@H]1Cc2cc3ccc(=O)oc3cc2O1`, the cell viability was found to be 1.06 ± 0.014 in the assay with DLD1 [1], 1.1 ± 0.014 with HCT116 and 1.03 ± 0.062 with SW480 [2]. Moreover, the “TCF/Wnt firefly luciferase reporter signal” value amounted to 0.896 ± 0.039 with DLD1 [3] and 0.944 ± 0.077 with SW480 [4].
Take `CCOC(=O)C1=C[C@]2(CC)CCCN3CCc4c(n1c1ccccc41)[C@@H]32`: the values for the cell viability in the assay on DLD1 [1], in the assay with HCT116 and with SW480 [2] were 0.916 ± 0.016, 1.01 ± 0.088 and 0.995 ± 0.0071, respectively. The “TCF/Wnt firefly luciferase reporter signal” value was 1.02 ± 0.067 in the assay with DLD1 [3] and 0.782 ± 0.079 with SW480 [4].
For the compound `NCCCS(=O)(=O)O`, the cell viability turned out to be 0.999 ± 0.044 with DLD1 [1], 0.993 ± 0.052 in the assay with HCT116 and 0.974 ± 0.011 with SW480 [2]. Moreover, the “TCF/Wnt firefly luciferase reporter signal” value in the assay with DLD1 [3] was 0.969 ± 0.14; in the assay with SW480 [4], 1.11 ± 0.05.
For `CO/N=C1\C[C@]2(C[C@@H]3C[C@@H](C/C=C(\C)C[C@@H](C)/C=C/C=C4\CO[C@@H]5[C@H](O)C(C)=C[C@@H](C(=O)O3)[C@]45O)O2)O[C@H](/C(C)=C/C(C)C)[C@H]1C`, in that order: 0.891 ± 0.0092, 0.921 ± 0.019, 0.896 ± 0.042, 0.939 ± 0.24 and 0.932 ± 0.11.
In the case of `CO[C@H]1/C=C/O[C@@]2(C)Oc3c(C)c(O)c4c(O)c(c(/C=N/N5CCN(C)CC5)c(O)c4c3C2=O)NC(=O)/C(C)=C\C=C\[C@H](C)[C@H](O)[C@@H](C)[C@@H](O)[C@@H](C)[C@H](OC(C)=O)[C@@H]1C`, the cell viability in the assay on DLD1 [1] stood at 1.01 ± 0.064; with HCT116, 1.07 ± 0.13; in the assay on SW480 [2], 1.05 ± 0.028. Further, the figures for the “TCF/Wnt firefly luciferase reporter signal” value with DLD1 [3] and with SW480 [4] were 1.01 ± 0.037 and 1.08 ± 0.057, respectively.

The record behind these values is the supplement of paper PMC6522484.
